Assay results as given in PubChem BioAssay AID1159606 (Sanford-Burnham Center for Chemical Genomics, 2016).
Values joined by “and” are separate entries in the source; they are usually repeats but may differ in a detail not shown here. Equal entries are not always repeated. Screen size: about 360,000 compounds; about 7,300 (2%) were called active. Cut-off read from the data, not from the text of the source: active = inhibition above about 50%; inactive = the rest. The entries come from a sample that favours actives as a whole.

Assay: inhibitors of TWEAK-Fn14 signaling, primary screen, luciferase reporter cells, uHTS (AID 1159606)
Settings: TWEAK-stimulated Fn14 reporter cells, luciferase luminescence, 8 h; at 10 µM; active compounds read high

inhibition, active:
Cc1cc(Cl)c(S(=O)(=O)Nc2ccc3c(c2)OCCO3)cc1OCC(N)=O 86.8%
C=CCOc1ccc(/C=C2\SC(=S)N(CCC(=O)O)C2=O)cc1 90%
COc1cccc(/C=C/C(=O)OCC(=O)N2CCN(c3ccccc3)CC2)c1 77.7%
COc1ccc(Nc2cc(Sc3ccc(OC)cc3)ncn2)cc1 69.9%
O=C(Nc1ccncc1)c1c(F)cccc1F 66.7%
CCOC12CC(C)(C)CC(C)(CC3=C1C(=O)CC(C)(C)C3)C2 (stereo not given) 76.6%
Cc1cccc(NC(=S)NCc2ccc3[nH]c4c(c3c2)CCCC4)c1 70.9%
O=C(Nc1ccc2c(c1)CCC2)c1cccc(S(=O)(=O)N2CCN(c3ccc(F)cc3)CC2)c1 65%
COc1cccc(-c2nc3cc(C)ccc3o2)c1 51.2%
O=C(Cc1cccc2ccccc12)NCCC1=CCCCC1 99.4%
Cc1cccc(-n2c(SCC(N)=O)nc3c(c2=O)C2(CCCCC2)Cc2ccccc2-3)c1 54%
Cc1ccc(-n2c(-c3ccc(Cl)cc3)n[nH]c2=S)cc1 104%
Cc1ccc(C)c(N2CCN(C(=O)CCCCn3c(=O)[nH]c4ccccc4c3=O)CC2)c1 50.3%
O=C(O)c1ccccc1CSc1nc2ccccc2s1 53.1%
CN(C)c1ccnc2sc3c(=O)n(Cc4ccccc4)cnc3c12 69.3%
Cc1[nH]c(=O)c(C(=O)/C=C/c2ccccc2)c2c1CCCC2 83.9%
CC(C)(CCl)C(=O)Nc1ccc(Sc2ccc(F)cc2)cc1 60.9%
Cc1ccc(N2C(=O)CC(Nc3cccc4ccccc34)C2=O)cc1 (stereo not given) 51.9%

inhibition, inactive:
CCCCCc1c(-c2cccc(Br)c2)ncn1CCc1ccccc1OC -2.04%
CCOC(=O)N1CCN(C(=O)C2CCCN(c3ncnc4c3sc3cccc(F)c34)C2)CC1 (stereo not given) 28.8%
O=C(COc1cccc(F)c1)Oc1ccc(C(=O)c2ccccc2)cc1 10.4%
O=C(COC(=O)CCc1nc2ccccc2c(=O)[nH]1)Nc1ccc(N2CCOCC2)cc1 -0.73%
CC(=O)N1Cc2cc(C(=O)NCc3cccc(F)c3)nc(-c3cccc(C4=CCCCC4)c3)c2[C@H]1CCO 24.6%
CCN(CC)C(=O)CCC(=O)Nc1ccc(C(=O)OC)cc1 0.79%
COc1cc2c(C(=O)N3CCN(C)CC3)c(CSc3ccccc3)n(C)c2cc1Br 0.16%
CC1(C(=O)NCc2cccc3ccccc23)CCN1Cc1ccc(-c2ccccc2)o1 (stereo not given) 7.77%
COc1ccc(S(=O)(=O)N2CCOCC2)cc1NC(=O)CC1CC2CCC1C2 (stereo not given) 3.62%
CN(C)/C=C/c1c(C#N)c(=O)ncn1Cc1ccccc1 1.93%
S=C(Nc1cccnc1)Nc1ccccn1 -12.4%
COc1cc(C(F)(F)F)nc2c(Br)c(C(C)(C)C)nn12 15.2%
Cc1cc(C)cc(OCC(=O)O/N=C(\N)Cc2ccc([N+](=O)[O-])cc2)c1 -9.61%
CC(Nc1nc(N2CCCC2)nc2ccccc12)c1ccccc1 (stereo not given) -2.01%
NC(=O)c1ncn([C@@H]2O[C@H](CN=C3NS(=O)(=O)c4ccccc43)[C@@H](O)[C@H]2O)n1 -2.64%
COc1ccccc1/C=C/C(=O)NC1CC2CCC1C2 (stereo not given) -13.3%
CCCc1nc2c3ccccc3ccn2c1Cc1ccccc1C(F)(F)F 8.3%
Cn1nnnc1SCC(=O)Nc1ccccc1C(=O)NC1CC1 -4.44%
COc1ccc2occ(C(=O)c3ccc(N=C(C)N(C)C)cc3)c2c1 -30.2%
Cc1ccc(NC(=O)COC(=O)CN2CCSC2=O)cc1F 1.95%
Cc1ccc(F)c(S(=O)(=O)NC(=O)C2(C)CCN2C(=O)c2ccco2)c1 (stereo not given) 4.06%
COc1ccc(-c2c(C)nn3c(N4CCC(C(=O)N5CCCCC5)CC4)cc(C)nc23)cc1OC -3.08%
COC(=O)C1NN=C(C(=O)c2ccc(Br)cc2)C1c1cccc(Br)c1 (stereo not given) 48.4%
Cc1onc(-c2ccccc2Cl)c1C(=O)OCc1nnc(-c2ccccc2)o1 -0.22%
CCCCn1c(O)c(N=NC(=O)Cn2c(C(F)(F)F)nc3ccccc32)c2ccccc21 -12.1%
Fc1ccc(/C=N/n2c(COc3ccccc3)n[nH]c2=S)cc1 -16.7%
O=C(CCCl)Nc1ccc(S(=O)(=O)NCc2ccco2)cc1 13%
CCC(C)NCC(=O)Nc1ccc([N+](=O)[O-])cc1C(=O)Nc1ccccc1F (stereo not given) 3.23%
O=S1(=O)CSCS(=O)(=O)C1 -11.8%
COc1ccc(CCNC(=O)COC(=O)Cc2cccc(F)c2)cc1 -0.83%
CN1CCC(N(C)S(=O)(=O)c2ccc(NC(=O)c3cccc(C#N)c3)cc2)CC1 5.91%
CC(=O)c1ccc(N2CCN(C(=O)CCc3ccccc3)CC2)cc1 -0.25%
O=C(NCc1ccccc1Cl)c1csc([C@@H]2O[C@H](CO)[C@@H](O)[C@H]2O)n1 -0.12%
CCCc1cc(C(=O)Nc2ccc(C(=O)OC)cc2)cs1 -11.7%
CCCCn1nnnc1C(c1ccccc1)N1CCN(c2ccccc2OC)CC1 (stereo not given) -11.6%
COc1ccc(C)cc1NC(=O)NCCCCc1ccccc1 -2.36%
CC(C)(C)c1ccc(/C=C/C(=O)NCCCn2ccnc2)cc1 13.5%
CCCOc1ccc(F)cc1-c1cc(C(=O)Nc2ccc(F)cc2)[nH]n1 37.3%
CC1(C)SC2C(NC(=O)COc3ccccc3)C(=O)N2C1C(=O)O (stereo not given) 1.61% and -29.2%
Cc1[nH]c2ccccc2c1C(=O)C(=O)NCc1nnnn1-c1cccc(F)c1 3.05%
Cc1nc2ccccc2c(=O)n1NC(=O)c1ccc(Cl)c([N+](=O)[O-])c1 32.6%
COc1ccccc1NC(=O)Nc1nnc(Cc2ccc(F)cc2)s1 -26.6%
N#Cc1ccc(-c2ccc3nccn3c2)cc1 -15.9%
C[C@H]([C@@H](O)[C@@H](O)[C@@H](C)C(C)(C)C)[C@H]1CC[C@H]2C3CC[C@H]4C[C@H](OS(=O)(=O)O)[C@@H](OS(=O)(=O)O)C[C@]4(C)[C@H]3CC[C@]12C (stereo not given in full) 3.39%
CSc1ccccc1NC(=O)COC(=O)CCCOc1ccc(C)cc1 -5.19%
CCOC(=O)C1=C(NC(=S)NC(=O)c2ccccc2)c2ccccc2CC1(C)C 4.16%
NC(=NC(=O)c1ccccc1)N1CCOCC1 -6.39%
CC(C)COC(=O)n1c(=O)oc2ccc(S(=O)(=O)N3CCCCC3)cc21 19.6%
O=C(CC1CCCCC1)NCc1ccc(F)cc1 7.42%
Cc1cccc(NC(=O)C2CC(=O)OC23CCCC3)c1 (stereo not given) 14.4%
Cc1cc(Cl)c(S(=O)(=O)NCC2CCCO2)cc1OCC(N)=O (stereo not given) 3.22%
CCCC(CCC(=O)OC)(C(=O)OCC)c1csc(N)n1 (stereo not given) -16.1%
COc1ccc(NC(=O)CCCC(=O)c2ccccc2)cc1 -22.6%
O=C(CN1C(=O)/C(=C\c2ccc(C(F)(F)F)cc2)Sc2ccccc21)NCc1ccco1 27.1%
c1ccc(CNc2ncnc3[nH]ncc23)cc1 2.58%
Cc1ccc(-c2noc(CCC(=O)Nc3ccccc3N3CCN(C)CC3)n2)cc1 12.3%
Cc1ccc(Cc2c(-c3ccco3)nc3ccc(Cl)cn23)cc1 48.4%
Cc1cc(OCCOc2cccc3cccnc23)c(C)cc1Cl -15.2%
Cc1cc(C(=O)N2CCN(c3ccccn3)CC2)c(C)o1 -12.8%
CNC[C@H]1OCc2cnnn2CCCC(=O)N([C@H](C)CO)C[C@@H]1C -13.2%
C[C@H](CO)N1C[C@H](C)[C@H](CN(C)C(=O)c2ccncc2)OCc2ccccc2-c2c(n(C)c3ccccc23)C1=O 2.05%
O=C(/C=C/[C@H]1O[C@@H](n2ccc(=O)[nH]c2=O)[C@H](O)[C@@H]1O)NCc1ccccn1 9.38%
CN(C(=O)Nc1ccc(Cl)cc1)n1cnc2ccccc2c1=O 1.4%
Cc1ccsc1C(=O)OCC(=O)NCCc1ccccc1 -22.4%
O=C(NC(=S)Nc1ccccc1C(=O)O)c1ccc(-c2ccc(Br)cc2)o1 47.2%
COCCN(C(=O)C(C)N1C(=O)c2ccccc2C1=O)c1c(N)n(CC(C)C)c(=O)[nH]c1=O (stereo not given) 2.19%
O=C(C[C@H]1C[C@H](C(=O)N2CCOCC2)[C@@]2(CCC3CCCC3)c3[nH]c4ccc(Cl)cc4c3CCN2C1=O)NCc1ccco1 32.8%
Cc1ccc(-c2cnc(C(O)c3cc(Cl)cc(Cl)c3)[nH]2)cc1 (stereo not given) -5.74%
CC1(C(=O)O)CCCN(C(=O)/C=C/c2ccccc2)C1 (stereo not given) 3.38%
CC1(C(=O)NNC(=S)NCC2CCCO2)CC1(Cl)Cl (stereo not given) 5.56%
CC1(C(=O)O)CCN1C(=O)/C=C/c1ccccc1 (stereo not given) 4.71%
COc1cccc(-c2cc3nc(NCCOc4ccccc4Cl)n(C)c(=O)c3s2)c1 15.1%
